The whole screen tested about 310,000 compounds, of which about 18,000 (5.8%) were called active. About 22% were inconclusive and are not listed. Calls follow the shape of the dose curve; as a rule, active = well fitted inhibition curve with a large enough effect; inconclusive = small, poorly fitted or top-dose-only effect, or another doubt; inactive = no such curve, though single readings can be large or run the other way. Many of the other results were omitted from the sample, so actives are more common in it than they were.
% is scaled to controls: 0 for no effect and ±100 for the full control effect; potency is read from the fitted curve at half-maximal effect.

This assay is described as follows: Primary qHTS for delayed death inhibitors of the malarial parasite plastid, 48 hour incubation. The settings on record: P. falciparum luciferase growth in erythrocytes; series mostly up to 28.7 µM; activity change, negative = inhibition: at the top concentration. Put shortly:
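Luminescence readout; reporter = integrated firefly luciferase in P. falciparum. RBC culture at 2% hematocrit, 0.1% parasitemia final, 37 C/5% CO2; decreased signal taken as growth inhibition.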
`CN(C)CCn1c2c(c(SCC(=O)Nc3ccccc3C(F)(F)F)nc1=O)CCCC2`: the “activity change, negative = inhibition” value was 5.64% (inactive).
Consider `Cc1nc(CN(C)C(=O)CC2C(=O)NCCN2Cc2ccc(F)cc2)cs1` (stereo not given), for which the “activity change, negative = inhibition” value was 6.05% (inactive).
As to `O=C(NCCCn1ccnc1)c1ccccc1F`, the “activity change, negative = inhibition” value is 10.2% (inactive).
Take `Cn1c(=O)[nH]c(=O)c2c1nc(N1CCCCCC1)n2CC(=O)c1ccccc1`: the “activity change, negative = inhibition” value is 8.78% (inactive).
Consider `CCOc1ccc(C(O)Cc2nc3ccccc3n2C)cc1` (stereo not given), for which the “activity change, negative = inhibition” value was 48.9% (inactive).
As to `O=C(NC1CCN(Cc2ccccc2)CC1)c1ccccc1F`, the “activity change, negative = inhibition” value was 9.94% (inactive).
As for `O=C(O)C1=NN(c2c(F)c(F)cc(F)c2F)C(=O)CC1`, the “activity change, negative = inhibition” value was 19.6% (inactive).
Consider `O=C(Nc1cccc(C(F)(F)F)c1)c1cnccn1`, for which the “activity change, negative = inhibition” value is 33.4% (inactive).
As for `O=C(O)CN1c2cccc3cccc(c23)S1(=O)=O`, the “activity change, negative = inhibition” value is 39.3% (inactive).
Same read-out and setting: the figure for `Cc1ccc(CNCc2ccc3c(c2)OCO3)c(C)c1` is 3.76% (inactive); for `COC(=O)c1ccc(N2CCOCC2)c(NC(=O)c2ccc(Br)o2)c1` it is 2.02% (inactive).
For the compound `C/C(=N\N(C)C)c1ccc(OCCOc2ccc([N+](=O)[O-])cc2)cc1`, the “activity change, negative = inhibition” value was 16.6% (inactive).
Take `CCOc1ccc(S(=O)(=O)N2CCN=C2Cc2ccccc2)cc1C`: the “activity change, negative = inhibition” value is 3.8% (inactive).
Regarding `Cc1cc(-c2csc(N)n2)c(C)n1Cc1ccccc1`, the Potency was 11.7 µM (active).
Take `CCCCc1ccc(NC(=O)NCc2cccnc2)cc1`: the “activity change, negative = inhibition” value is 5.5% (inactive).
As for `Cc1ccccc1OCC(=O)NNC(=O)c1cc(S(=O)(=O)N(C)C)ccc1N1CCCC1`, the “activity change, negative = inhibition” value was -1.17% (inactive).
Regarding `COc1cccc(-c2coc3cc4oc(=O)c(CC(=O)O)c(C)c4cc23)c1`, the “activity change, negative = inhibition” value was -6.56% (inactive).
Same read-out and setting: the figure for `COc1ccc(C)cc1NC(=O)CSc1nnc2ccc(-c3ccccn3)nn12` is -5.83% (inactive).
Consider `O=C(O)C1CCC(CNS(=O)(=O)c2ccc(Br)cc2)CC1` (stereo not given), for which the “activity change, negative = inhibition” value was -9.14% (inactive).
The same measure, in the same setting: next, `COC(=O)c1ccc(NC(=O)c2cc3c(CO)cnc(C)c3oc2=Nc2cccc(C(N)=O)c2)cc1`: 10.2% (inactive).
Turning to `CCCc1cc(-c2n[nH]c(=S)n2Cc2ccccc2)cs1`, the “activity change, negative = inhibition” value was 15% (inactive).
As for `CN1CCC[C@@H]1CCO[C@](C)(c1ccccc1)c1ccc(Cl)cc1`, the Potency is 12 µM (active).
Regarding `CC(C)C(=O)N1CC(=O)Nc2ccc(F)cc2C1c1ccc(F)cc1` (stereo not given), the “activity change, negative = inhibition” value was -8.58% (inactive).
As to `C/C(CC(=O)NCc1ccc(Cl)cc1)=N\NC(=O)COc1ccc(C)cc1Br`, the “activity change, negative = inhibition” value is 30.4% (inactive).
Consider `O=C(COc1coc(CN2CCN(c3ccccc3)CC2)cc1=O)Nc1ccccc1F`, for which the “activity change, negative = inhibition” value was -15.8% (inactive).
Regarding `Cc1ccc(-c2csc(NC(=O)C3=COCCO3)n2)cc1C`, the Potency was 10.4 µM (active).
As for `CC1c2nc3ccccc3n2C(CC(=O)NCCCN2CCOCC2)C(=O)N1Cc1ccccc1` (stereo not given), the “activity change, negative = inhibition” value was 20.1% (inactive).
Same read-out and setting: the figure for `COCCCC1CCN(C(=O)C2CCC(=O)N(C3CCCCCC3)C2)CC1` (stereo not given) is -6.84% (inactive).
In the case of `Cc1cccc(-n2c(SCC(=O)Nc3cccc(S(=O)(=O)NC4=NCCCCC4)c3)nc3ccccc3c2=O)c1C`, the Potency was 13.1 µM (active).
Consider `COc1ccc(S(=O)(=O)N2CCN(CC(=O)NCC3(N4CCOCC4)CCCCC3)CC2)cc1`, for which the Potency was 9.28 µM (active).
In the case of `COc1ccccc1NC(=O)COC(=O)Cc1ccc(S(=O)(=O)N2CCCCC2)s1`, the “activity change, negative = inhibition” value was 11.4% (inactive).
In the case of `Cc1ccc(-c2csc(NNC(=O)c3ccccc3)n2)cc1`, the Potency was 2.33 µM (active).
On to `CCn1c(SCC(=O)N/N=C/C=C/c2ccccc2[N+](=O)[O-])nnc1-c1ccccc1`, for which the “activity change, negative = inhibition” value was -3% (inactive).
As for `Cc1ccc2c(c1)C1CN(C)CCC1N2C(=S)Nc1ccc(Cl)cc1Cl` (stereo not given), the “activity change, negative = inhibition” value was 1.06% (inactive).
For the compound `O=C1C=C(c2cccc(Cl)c2O)C[C@@H](c2ccc(F)cc2)C1`, the Potency is 2.08 µM (active).
`CCOC(=O)c1cc(S(=O)(=O)NCCc2ccc(OC)c(OC)c2)cn1C`: the “activity change, negative = inhibition” value is -14.8% (inactive).
For `Cc1ccc(C)c(S(=O)(=O)Nc2cccc(-n3cnnn3)c2)c1`, the “activity change, negative = inhibition” value was 10.6% (inactive).
Consider `CC(C)c1ccc(OCC(O)Cn2cnc3ccccc32)cc1` (stereo not given), for which the Potency is 11.7 µM (active).
For the compound `COc1ccc(OC)c(-c2csc(-c3cccs3)n2)c1`, the “activity change, negative = inhibition” value is 21.4% (inactive).
The same measure, in the same setting: the figure for `COc1ccc(-c2csc(Nc3ccc(O)cc3)n2)cc1` is -28.2% (inactive); for `COCCCn1c(SCC(=O)Nc2ccccc2)nnc1-c1ccncc1` it is -1.61% (inactive); for `O=C(Nc1ccccc1)N1CCN(C(=O)Nc2ccccc2)CC1` it is -2.63% (inactive).
Regarding `NC(=O)NC(CC(=O)NNC(=O)c1ccccn1)c1ccc(Cl)cc1` (stereo not given), the “activity change, negative = inhibition” value is -6.59% (inactive).
`O=C1Nc2ccccc2/C1=C/c1ccnc2ccccc12`: the “activity change, negative = inhibition” value was 13.2% (inactive).
In the case of `COc1ccc(C(=O)N2CCN(c3ncccn3)CC2)cc1S(=O)(=O)N1CCOCC1`, the “activity change, negative = inhibition” value is 22% (inactive).
In the case of `CN1C/C(=C/c2cccs2)C(=O)/C(=C\c2cccs2)C1`, the “activity change, negative = inhibition” value was -48.2% (inactive).
Still for that read-out and setting: the figure for `CC(OC(=O)CN1C(=O)COc2ccccc21)C(=O)NCc1ccc(F)cc1` (stereo not given) is -14.5% (inactive); for `Cc1cc(CNC(=O)C2CCC(=O)N(CCc3ccc(Cl)cc3)C2)no1` (stereo not given) it is -6.17% (inactive); for `COc1ccccc1CCCNC(=O)C1CCC(=O)N(CCN2CCOCC2)C1` (stereo not given) it is 5.42% (inactive).
For the compound `Cc1c(Cc2ccccc2)c(=O)oc2cc(OCC(N)=O)ccc12`, the Potency was 4.15 µM (active).

The record behind these values is PubChem BioAssay AID504832 (National Center for Advancing Translational Sciences (NCATS), 2011).
